Records with an inconclusive call do not appear. Values without a mark were called inactive. Active and inactive are the calls of the source. Calls follow the shape of the dose curve; as a rule, active = well fitted cell-killing curve with a large enough effect; inconclusive = small, poorly fitted or top-dose-only effect, or effect the other way; inactive = no such curve, though single readings can be large or run the other way.
The compounds below were run on Es-2 (assay: Confirmatory qHTS for gynecologic anti-cancer compounds from libraries of approved drugs and bioactive compounds). Conditions: gynecologic cancer cell panel viability, ATPlite luminescence, 48 h; series mostly up to 57.6 µM; activity change, negative = viability loss: at the top concentration.
How it was run: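 Viability is measured as ATP-dependent luciferase light using ATPlite, read 15 min after reagent addition at room temperature. Compounds, in DMSO, span 57.5 uM down to 0.977 nM over 11 threefold steps for 48 h.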
With `CCNC(=O)C[C@@H]1N=C(c2ccc(Cl)cc2)c2cc(OC)ccc2-n2c(C)nnc21` the Potency was 24.3 µM (active). In the case of `C[C@H]1CCC/C=C/C2C[C@H](O)C[C@H]2[C@H](O)/C=C/C(=O)O1` (some centres undefined), the Potency is reported as 0.485 µM (active). In the case of `C=C(C)[C@H]1Cc2c(ccc3c2O[C@@H]2COc4cc(OC)c(OC)cc4[C@@H]2C3=O)O1`, the Potency is reported as 0.685 µM (active). In the case of `CCC(=O)O[C@H]1CC[C@H]2[C@@H]3CCC4=CC(=O)CC[C@]4(C)[C@H]3CC[C@]12C`, the “activity change, negative = viability loss” value is reported as 5.91%. In the case of `O=C(O)Cc1ccccc1`, the “activity change, negative = viability loss” value is reported as 20.5%. For `C/C=C(/C)C(=O)O[C@H]1C(C)=C2[C@H]([C@@H]1OC(=O)CCCCCCC)[C@@](C)(OC(C)=O)C[C@H](OC(=O)CCC)[C@@]1(O)[C@H]2OC(=O)[C@@]1(C)O`, the Potency was 27.3 µM (active). With `CCOc1ccccc1-n1c(C(C)N2CCN(C(=O)COc3ccc(Cl)cc3)CC2)nc2ccccc2c1=O` (centres undefined) the Potency was 3.43 µM (active). `CCN1CCN(C(=O)Cc2ccc(Nc3ncc(F)c(Nc4ccc(C(=O)Nc5ccccc5Cl)cc4)n3)cc2)CC1` was tested, and the “activity change, negative = viability loss” value was -8.79%. With `C[C@]12CC[C@H]3[C@@H](CCC4=CC(=O)CC[C@@H]43)[C@@H]1CC[C@@H]2OC(=O)CCc1ccccc1` the “activity change, negative = viability loss” value was -4.17%.
% is scaled to controls: 0 for no effect and ±100 for the full control effect; potency is read from the fitted curve at half-maximal effect.
Also: nearly all actives have a fitted effect of over 55% in size.
